High-throughput results from PubChem.
A selection: hits, their analogues and other compounds. The true share with any hit is near 2.4%.
PERK inhibitor – human PERK inhibition, primary cell-based screen. CHO PERK-DD fusion, SEAP luminescence translation reporter. inhibition, % at 5.6 µM. 220,000 compounds, 0.17% hits. AID 1416;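 active means inhibition above the mean inhibition of all tested compounds plus 3 SD, set separately per screening campaign, cut at about 2.9% in these data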;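 further: PERK kinase domain activated by AP20187 dimerizer at 100 nM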
eIF4H FP inh – inhibitors of RNA binding by human eIF4H; inhibition, % at 35 µM; AID 2012; eIF4H fluorescence polarization binding assay; 290,000 compounds, 0.94% hits;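 further: calls also rest on retests at 20 µM and on dose response follow-up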
PABP1 MLLE inh – inhibitors of microRNA-mediated deadenylation, human PABP1 MLLE binding; inhibition, % at 20 µM; GST-MLLE / FITC-PAM2 fluorescence polarization; 360,000 compounds, 0.36% hits; in the data active means inhibition above about 35%, passing the limit was not always enough
PfM18AAP inh – PfM18AAP enzyme inhibition; 290,000 compounds, 1.2% hits; inhibition, % at 7.35 µM; recombinant PfM18AAP, H-Glu-NHMec fluorogenic cleavage;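 active means inhibition above the campaign mean inhibition over all tested compounds plus 3 SD, cut at about 28% in these data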
eIF4E-4G inh – blocks eIF4E binding to eIF4G; TR-FRET eIF4E-eIF4GI(517-606) binding, 2 h; P63073+Q04637; AID 782; inhibition, % at 21.7 µM; 220,000 compounds, 0.37% hits;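 active means inhibition above about 30%, limit read from the data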
Target sequence (P63073 whole entry, looked up): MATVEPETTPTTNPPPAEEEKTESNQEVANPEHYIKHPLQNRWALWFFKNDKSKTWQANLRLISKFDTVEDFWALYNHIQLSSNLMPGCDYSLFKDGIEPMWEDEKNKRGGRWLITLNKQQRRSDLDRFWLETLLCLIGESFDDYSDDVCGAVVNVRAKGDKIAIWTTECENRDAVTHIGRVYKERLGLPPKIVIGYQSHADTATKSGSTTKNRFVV
Target sequence (Q04637 whole entry, looked up): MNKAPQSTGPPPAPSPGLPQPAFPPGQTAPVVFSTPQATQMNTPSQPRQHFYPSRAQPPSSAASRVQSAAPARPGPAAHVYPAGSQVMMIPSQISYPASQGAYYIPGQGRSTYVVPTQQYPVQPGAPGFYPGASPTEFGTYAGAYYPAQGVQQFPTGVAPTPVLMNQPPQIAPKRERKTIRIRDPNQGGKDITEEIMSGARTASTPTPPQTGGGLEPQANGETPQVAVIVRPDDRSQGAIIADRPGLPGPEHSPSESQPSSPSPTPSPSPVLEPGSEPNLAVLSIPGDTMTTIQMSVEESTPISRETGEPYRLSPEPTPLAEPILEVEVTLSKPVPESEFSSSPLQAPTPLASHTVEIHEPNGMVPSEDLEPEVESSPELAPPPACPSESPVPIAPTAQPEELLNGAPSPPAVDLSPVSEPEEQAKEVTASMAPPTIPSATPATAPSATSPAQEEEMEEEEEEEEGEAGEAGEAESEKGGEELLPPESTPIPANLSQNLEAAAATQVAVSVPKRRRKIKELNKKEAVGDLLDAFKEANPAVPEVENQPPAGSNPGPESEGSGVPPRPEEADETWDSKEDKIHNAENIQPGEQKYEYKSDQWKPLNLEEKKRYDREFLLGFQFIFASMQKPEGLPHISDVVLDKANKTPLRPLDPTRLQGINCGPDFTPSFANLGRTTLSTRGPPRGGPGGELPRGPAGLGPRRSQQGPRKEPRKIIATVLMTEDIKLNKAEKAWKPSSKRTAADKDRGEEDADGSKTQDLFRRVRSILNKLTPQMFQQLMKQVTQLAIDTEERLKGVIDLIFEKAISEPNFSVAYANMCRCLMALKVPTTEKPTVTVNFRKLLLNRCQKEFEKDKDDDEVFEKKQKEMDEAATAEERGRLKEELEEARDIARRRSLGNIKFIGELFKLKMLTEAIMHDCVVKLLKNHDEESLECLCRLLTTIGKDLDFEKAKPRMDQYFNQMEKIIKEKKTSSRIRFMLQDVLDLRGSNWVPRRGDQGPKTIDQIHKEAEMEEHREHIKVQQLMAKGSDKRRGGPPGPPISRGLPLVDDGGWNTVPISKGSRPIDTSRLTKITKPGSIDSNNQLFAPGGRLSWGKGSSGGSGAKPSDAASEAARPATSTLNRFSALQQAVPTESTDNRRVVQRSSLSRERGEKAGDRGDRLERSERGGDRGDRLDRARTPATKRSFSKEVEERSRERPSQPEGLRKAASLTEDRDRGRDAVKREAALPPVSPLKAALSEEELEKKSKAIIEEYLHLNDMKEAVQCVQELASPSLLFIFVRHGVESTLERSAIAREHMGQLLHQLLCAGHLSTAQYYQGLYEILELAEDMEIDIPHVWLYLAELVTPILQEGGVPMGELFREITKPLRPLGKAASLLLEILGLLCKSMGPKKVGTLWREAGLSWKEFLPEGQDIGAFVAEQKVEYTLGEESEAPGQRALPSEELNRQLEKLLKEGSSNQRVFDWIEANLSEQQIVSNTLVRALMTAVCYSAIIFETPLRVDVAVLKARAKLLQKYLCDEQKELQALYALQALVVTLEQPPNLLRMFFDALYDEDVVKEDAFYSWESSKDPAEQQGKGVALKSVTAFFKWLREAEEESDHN
PABP FP inh – PABP-poly(A) binding inhibition; 290,000 compounds, 1% hits; P11940; PABP-poly(A) RNA binding, fluorescence polarization; AID 2014; inhibition, % at 35 µM;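 further: calls also rest on retests at 20 µM and on dose response follow-up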
Hits are given with their value; – = inactive; ? = inconclusive; · = no result shown; + = active, no number; [ ] = another dose, or the depositor's remark. Unless noted, how the calls were made is not given here.

SMILES	PERK inhibitor	eIF4H FP inh	PABP1 MLLE inh	PfM18AAP inh	eIF4E-4G inh	PABP FP inh
Cc1ccc(C)c(S(=O)(=O)N2CCN(C(=O)c3cncc(Br)c3)CC2)c1	·	–	–	–	·	–
COC(=O)c1cnc(NNS(=O)(=O)c2ccc(Cl)cc2)nc1C(F)(F)F	–	–	–	28.6	–	–
COc1cccc(/C=N/N2CCOCC2)c1O	–	–	–	–	–	–
Cc1cccc(S(=O)(=O)C(C#N)c2nc3ccccc3nc2N2CCCC2)c1 (stereo unspecified)	–	122.4	–	–	–	122.4
COc1cc(CNc2ccc(N3CCCC3)cc2)cc(Cl)c1OC	–	–	–	–	–	–
CCN(CC)S(=O)(=O)c1cc(C(=O)Oc2ccccc2OC)ccc1OC	–	–	–	–	–	–
Cc1onc(-c2c(F)cccc2Cl)c1C(=O)Nc1c(C)n(C)n(-c2ccccc2)c1=O	–	–	–	–	–	–
N#Cc1ccsc1NC(=O)c1cccc(-n2cnnn2)c1	·	–	–	–	·	38
CN(C)c1ccc(C(=S)N2CCN(Cc3ccccc3)CC2)cc1	–	–	–	55	–	–
CC(CC(=O)Nc1nnc(C(C)(C)C)s1)c1ccccc1 (stereo unspecified)	·	–	48	–	·	–
CCOc1ccccc1C1C(C#N)=C(N)Oc2cc(N)ccc21 (stereo unspecified)	–	–	–	28	–	–
CC(=O)C(C(C)=O)C1(O)C(=O)c2ccccc2C1=O	3.0	–	–	–	–	–
CC(CS(=O)(=O)c1ccc2c(c1)NC(=O)CS2)C(=O)N1CCN(c2cccc(Cl)c2)CC1 (stereo unspecified)	·	74	–	–	·	34
O=C(CN1C(=O)S/C(=C/C=C/c2ccccc2)C1=O)Nc1ccc(C(=O)O)cc1	–	–	–	–	–	–
Cc1ccc(NC(=O)Cc2nc(CSc3nnc(-c4ccc5c(c4)OCO5)o3)cs2)cc1	–	–	–	–	–	–
Cc1c(NC(=S)NC(=O)CSc2ccc(Cl)cc2)cccc1C(=O)O	·	–	41	–	·	–
CCCCCCc1cc2cc(C(N)=O)c(=N)oc2cc1O	–	96	·	–	–	108
Cc1ccsc1/C=N/n1c(-c2cccnc2)n[nH]c1=S	–	–	–	–	35	–
COC/C=C/C1=CC2=CC(=O)C(C)(OC(=O)c3cnc4ccccc4n3)C(=O)C2=CN1c1ccccc1 (stereo unspecified)	·	62.8	·	·	–	43.7
Cc1cc2cc(CCNC(=O)c3ccc(C)c([N+](=O)[O-])c3)c(=O)[nH]c2cc1C	–	–	–	–	–	–
Cc1ccc(Oc2nc3c(C)cccn3c(=O)c2/C=C(\C#N)C(N)=O)cc1	–	–	–	–	41	–
Cc1oc(-c2ccc(Cl)cc2)cc1-c1nn2c(-c3ccco3)nnc2s1	·	64	·	·	·	56
COc1ccc(-c2nn3c(-c4ccco4)nnc3s2)cc1OC	–	–	–	–	·	–
CCCS(=O)(=O)NC(=O)C1(C)CCCN(C(=O)c2ccccc2C(F)(F)F)C1 (stereo unspecified)	·	·	–	·	·	·
O=C(CCC(=O)Nc1nnc(C2CCCCC2)s1)Nc1ccccc1	·	–	–	–	·	–
SMILES	PERK inhibitor	eIF4H FP inh	PABP1 MLLE inh	PfM18AAP inh	eIF4E-4G inh	PABP FP inh
COc1ccc(C(=O)NCC(=O)OCC(=O)NC2CCCCCC2)cc1	·	·	–	·	·	·
CCC(C)(C)NC(=O)c1cc(C(=O)OC)cc([N+](=O)[O-])c1	–	–	–	–	–	–
CC(=O)Nc1ccc(NC(=O)COC(=O)CCc2nc3ccccc3s2)cc1	–	–	–	–	–	–
O=C(Nc1ccccc1)c1ccc(-n2cnnn2)cc1	·	–	–	–	·	–
C/C(=N\NC(N)=O)c1ccccc1Cl	–	106	–	–	–	60
CC1=C(C#N)C(=O)N(C2CCS(=O)(=O)C2)C(=O)/C1=C\c1ccc(C)o1 (stereo unspecified)	–	?	·	30	38	?
O=C(C1=C[C@@H](c2ccc3c(c2)OCO3)C[C@@H](OCc2ccc(CO)cc2)O1)N1CCOCC1	–	–	–	–	–	–
O=[N+]([O-])c1ccc(/C=N/n2c(-c3cccnc3)n[nH]c2=S)cc1	–	–	–	–	–	–
CN1CCN(c2nc3ccccc3nc2C(C#N)S(=O)(=O)c2ccccc2)CC1 (stereo unspecified)	–	?	·	–	–	?
Cc1ccc(C(=O)NNC(=S)NC(=O)COc2ccccc2)cc1	–	–	–	–	–	–
CN(C)c1ccc(-c2nnc(-c3ccc(S(=O)(=O)C(F)F)cc3)o2)cc1	–	68	–	–	–	74
CCOC(=O)c1c(/N=C/c2ccc(O)cc2O)sc2c1CCC2	–	65	·	–	–	+
CCc1nc2ccc(C(=O)Nc3cccc(NS(C)(=O)=O)c3)cn2c1N(CC)Cc1cccc(Br)c1	·	·	–	·	·	·
COc1cc(/C=N/NC(=O)CSc2cc(C)c(Br)cc2C)ccc1O	–	–	–	–	–	–
C=CCn1c(O)c(N=NC(=S)Nc2ccccc2F)c2ccccc21	–	–	39	–	–	–
Cc1cc(Cn2ccnc2)c(C)cc1Cn1ccnc1	–	–	–	–	–	–
O=C(Nc1ccc2nc(-c3ccco3)c(-c3ccco3)nc2c1)NC1CC1	–	–	–	29	41[fluorescence artefact?]	–
Cc1ccc(S(=O)(=O)N(C)Cc2ccc(C(=O)N/N=C3\CCCC(=O)C3)cc2)cc1	–	–	–	–	–	–
Cc1ccc(-c2nnn(CCC(=O)N3CCCCC3C)n2)cc1 (stereo unspecified)	–	–	–	–	–	–
CCCn1cnc2sc(CC)cc2c1=O	–	57.5	–	–	–	–
O=c1/c(=C\c2cc([N+](=O)[O-])cc([N+](=O)[O-])c2O)sc2nc3ccccc3n12	–	–	–	–	30	–
O=C(O)C(c1ccccc1)N1C(=O)c2ccccc2C1=O (stereo unspecified)	·	–	–	–	·	–
O=C(Nc1ccc(N2CCOCC2)cc1)Nc1ccc2nc(-c3ccco3)c(-c3ccco3)nc2c1	–	–	–	–	–	–
COc1cc(/C=N/NC(=S)Nc2cccc(C(=O)O)c2)ccc1O	–	–	–	–	–	–
O=C(COc1ncnc2ccccc12)N1CCOCC1	–	–	–	–	–	–
SMILES	PERK inhibitor	eIF4H FP inh	PABP1 MLLE inh	PfM18AAP inh	eIF4E-4G inh	PABP FP inh
O=S(=O)(Nc1cc(Sc2cccc3cccnc23)c(O)c2ccccc12)c1ccc(F)cc1	–	–	·	–	–	–
CC(=O)c1ccc(OCC(=O)OC(C)C(=O)NC2CCCCC2)cc1 (stereo unspecified)	·	·	–	·	·	·
Nc1nnc(N2CCCCC2)s1	–	–	–	–	–	–
COc1cccc(/C=N/NC(=S)Nc2cccc(C(=O)O)c2)c1O	–	–	–	38	–	–
O=C(CCNS(=O)(=O)c1ccc(Cl)cc1)N1CCN(c2ccccn2)CC1	·	–	–	–	·	–
c1ccc(C2=NNC(c3ccccn3)=NN2)nc1	·	–	43.1	–	·	–
